Laboratory results: PubChem BioAssay AID1159580 (chemical genetic matrix, 2015)
Out of some 5,500 compounds screened, about 2,000 (36%) were called active. Roughly 18% stayed inconclusive and do not appear here. Cut-off read from the data, not from the text of the source: active = normalized growth mostly below about 0.91 (no sharp cut-off); inconclusive = no clear call, values can overlap the other calls; inactive = mostly above about 0.92. Some of the results follow.

Assay: chemical genetic growth profiling, strain panel (AID 1159580);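 note: tested at 20 µM; growth read once vehicle control cultures reached saturation at 30 °C; 1 = growth at the plate median or of vehicle wells; lower values mean less growth of the strain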
Conditions: growth OD
[1] = S. cerevisiae deletion strains, locus YDL101C, strain DUN1, stronger effect = lower value
[2] = S. cerevisiae deletion strains, locus YHR030C, strain SLT2, stronger effect = lower value
[3] = S. cerevisiae deletion strains, locus YAL013W, strain DEP1, stronger effect = lower value
[4] = S. cerevisiae deletion strains, locus YBR229C, strain ROT2, stronger effect = lower value
[5] = S. cerevisiae deletion strains, locus YDR150W, strain NUM1, stronger effect = lower value
[6] = S. cerevisiae deletion strains, locus YEL061C, strain CIN8, stronger effect = lower value
[7] = S. cerevisiae deletion strains, locus YGR078C, strain PAC10, stronger effect = lower value
[8] = S. cerevisiae deletion strains, locus YGR229C, strain SMI1, stronger effect = lower value
[9] = S. cerevisiae deletion strains, locus YHR087W, strain rtc3, stronger effect = lower value
[10] = S. cerevisiae deletion strains, locus YJR043C, strain POL32, stronger effect = lower value
[11] = S. cerevisiae deletion strains, locus YJR075W, strain HOC1, stronger effect = lower value
[12] = S. cerevisiae deletion strains, locus YLR039C, strain RIC1, stronger effect = lower value
[13] = S. cerevisiae deletion strains, locus YLR058C, strain SHM2 (second series), stronger effect = lower value
[14] = S. cerevisiae deletion strains, locus YLR085C, strain ARP6, stronger effect = lower value
[15] = S. cerevisiae deletion strains, locus YLR262C, strain YPT6, stronger effect = lower value
[16] = S. cerevisiae deletion strains, locus YML094W, strain GIM5, stronger effect = lower value
[17] = S. cerevisiae deletion strains, locus YMR219W, strain ESC1, stronger effect = lower value
[18] = S. cerevisiae deletion strains, locus YMR263W, strain SAP30, stronger effect = lower value
[19] = S. cerevisiae deletion strains, locus YMR307W, strain GAS1, stronger effect = lower value
[20] = S. cerevisiae deletion strains, locus YNL153C, strain GIM3, stronger effect = lower value
[21] = S. cerevisiae deletion strains, locus YNL298W, strain CLA4 (second series), stronger effect = lower value
[22] = S. cerevisiae deletion strains, locus YNL322C, strain KRE1, stronger effect = lower value
[23] = S. cerevisiae deletion strains, locus YNR030W, strain Alg12, stronger effect = lower value
[24] = S. cerevisiae deletion strains, locus YPL055C, strain LGE1, stronger effect = lower value
[25] = S. cerevisiae deletion strains, locus YPL241C, strain CIN2, stronger effect = lower value
[26] = S. cerevisiae deletion strains, locus YPR135W, strain CTF4, stronger effect = lower value

Measured: normalized growth

FC(F)(F)c1cccc(NC(=S)NN=C2CCCCCC2)c1
active: [2] 0.846 | S. cerevisiae deletion strains, locus YLR113W, strain HOG1, stronger effect = lower value 0.811 | S. cerevisiae deletion strains, locus YPL256C, strain CLN2, stronger effect = lower value 0.84
inactive: S. cerevisiae deletion strains, locus YAR019C, strain CDC15, stronger effect = lower value 0.978 | S. cerevisiae deletion strains, locus YBL105C, strain PKC1, stronger effect = lower value 0.983 | S. cerevisiae deletion strains, locus YBR135W, strain CKS1, stronger effect = lower value 0.994 | S. cerevisiae deletion strains, locus YBR136W, strain MEC1, stronger effect = lower value 0.987 | S. cerevisiae deletion strains, locus YBR160W, strain CDC28, stronger effect = lower value 0.991 | S. cerevisiae deletion strains, locus YDL017W, strain CDC7, stronger effect = lower value 0.983 | S. cerevisiae deletion strains, locus YDL028C, strain MPS1, stronger effect = lower value 0.997 | [1] 0.984 | S. cerevisiae deletion strains, locus YDL108W, strain KIN28, stronger effect = lower value 1 | S. cerevisiae deletion strains, locus YDL132W, strain cdc53, stronger effect = lower value 0.989 | S. cerevisiae deletion strains, locus YDL214C, strain PRR2, stronger effect = lower value 0.909 | S. cerevisiae deletion strains, locus YDR052C, strain DBF4, stronger effect = lower value 0.982 | S. cerevisiae deletion strains, locus YDR054C, strain cdc34, stronger effect = lower value 0.966 | S. cerevisiae deletion strains, locus YDR226W, strain ADK1, stronger effect = lower value 0.978 | S. cerevisiae deletion strains, locus YDR477W, strain SNF1, stronger effect = lower value 0.91 | S. cerevisiae deletion strains, locus YER123W, strain YCK3, stronger effect = lower value 0.831 | S. cerevisiae deletion strains, locus YER133W, strain GLC7, stronger effect = lower value 0.892 | S. cerevisiae deletion strains, locus YFL009W, strain cdc4, stronger effect = lower value 0.986 | S. cerevisiae deletion strains, locus YFL029C, strain CAK1, stronger effect = lower value 0.983 | S. cerevisiae deletion strains, locus YFR003C, strain YPI1, stronger effect = lower value 0.989 | S. cerevisiae deletion strains, locus YFR019W, strain FAB1, stronger effect = lower value 0.946 | S. cerevisiae deletion strains, locus YFR028C, strain CDC14, stronger effect = lower value 0.992 | S. cerevisiae deletion strains, locus YGR040W, strain KSS1, stronger effect = lower value 0.914 | S. cerevisiae deletion strains, locus YGR052W, strain FMP48, stronger effect = lower value 0.924 | S. cerevisiae deletion strains, locus YGR092W, strain DBF2, stronger effect = lower value 0.823 | S. cerevisiae deletion strains, locus YHR079C, strain IRE1, stronger effect = lower value 0.81 | S. cerevisiae deletion strains, locus YHR082C, strain KSP1, stronger effect = lower value 0.997 | S. cerevisiae deletion strains, locus YHR205W, strain SCH9, stronger effect = lower value 0.914 | S. cerevisiae deletion strains, locus YIL147C, strain SLN1, stronger effect = lower value 0.987 | S. cerevisiae deletion strains, locus YJL095W, strain BCK1, stronger effect = lower value 0.887 | S. cerevisiae deletion strains, locus YJL128C, strain PBS2, stronger effect = lower value 0.98 | S. cerevisiae deletion strains, locus YJL157C, strain FAR1, stronger effect = lower value 0.869 | S. cerevisiae deletion strains, locus YJR016C, strain ILV3, stronger effect = lower value 0.993 | S. cerevisiae deletion strains, locus YJR066W, strain TOR1 (second series), stronger effect = lower value 0.827 | S. cerevisiae deletion strains, locus YJR066W, strain TOR1, stronger effect = lower value 0.907 | S. cerevisiae deletion strains, locus YKL048C, strain ELM1, stronger effect = lower value 0.949 | S. cerevisiae deletion strains, locus YKL067W, strain YNK1, stronger effect = lower value 0.92 | S. cerevisiae deletion strains, locus YKL101W, strain HSL1, stronger effect = lower value 0.928 | S. cerevisiae deletion strains, locus YKL193C, strain SDS22, stronger effect = lower value 0.986 | S. cerevisiae deletion strains, locus YKL203C, strain TOR2, stronger effect = lower value 0.936 | S. cerevisiae deletion strains, locus YLR133W, strain CKI1, stronger effect = lower value 0.921 | S. cerevisiae deletion strains, locus YLR403W, strain SFP1, stronger effect = lower value 0.882 | S. cerevisiae deletion strains, locus YML070W, strain DAK1, stronger effect = lower value 0.897 | S. cerevisiae deletion strains, locus YMR001C, strain CDC5, stronger effect = lower value 0.979 | S. cerevisiae deletion strains, locus YMR205C, strain PFK2 (second series), stronger effect = lower value 0.936 | S. cerevisiae deletion strains, locus YMR277W, strain FCP1, stronger effect = lower value 0.988 | S. cerevisiae deletion strains, locus YNL006W, strain LST8, stronger effect = lower value 0.986 | S. cerevisiae deletion strains, locus YNL020C, strain ARK1, stronger effect = lower value 0.902 | S. cerevisiae deletion strains, locus YNL161W, strain CBK1, stronger effect = lower value 0.987 | S. cerevisiae deletion strains, locus YNL183C, strain NPR1, stronger effect = lower value 0.949 | S. cerevisiae deletion strains, locus YNL207W, strain RIO2, stronger effect = lower value 0.98 | S. cerevisiae deletion strains, locus YNL222W, strain SSU72, stronger effect = lower value 1 | S. cerevisiae deletion strains, locus YNL307C, strain MCK1 (second series), stronger effect = lower value 0.798 | S. cerevisiae deletion strains, locus YOL078W, strain AVO1, stronger effect = lower value 0.994 | S. cerevisiae deletion strains, locus YOL136C, strain PFK27, stronger effect = lower value 0.896 | S. cerevisiae deletion strains, locus YOR061W, strain CKA2, stronger effect = lower value 0.862 | S. cerevisiae deletion strains, locus YOR119C, strain RIO1, stronger effect = lower value 0.973 | S. cerevisiae deletion strains, locus YOR231W, strain MKK1, stronger effect = lower value 0.828 | S. cerevisiae deletion strains, locus YOR329C, strain SCD5, stronger effect = lower value 0.988 | S. cerevisiae deletion strains, locus YPL031C, strain PHO85, stronger effect = lower value 0.884 | S. cerevisiae deletion strains, locus YPL153C, strain RAD53, stronger effect = lower value 0.872 | S. cerevisiae deletion strains, locus YPL204W, strain HRR25, stronger effect = lower value 0.838 | S. cerevisiae deletion strains, locus YPL209C, strain IPL1, stronger effect = lower value 0.988 | S. cerevisiae deletion strains, locus YPR025C, strain CCL1, stronger effect = lower value 0.995 | S. cerevisiae deletion strains, locus YPR106W, strain ISR1, stronger effect = lower value 0.994 | S. cerevisiae deletion strains, locus YPR111W, strain DBF20, stronger effect = lower value 0.984 | S. cerevisiae deletion strains, strain NNK1, stronger effect = lower value 1 | S. cerevisiae deletion strains, strain TSCII, stronger effect = lower value 0.982

C=C1SC(Nc2cccc(C(F)(F)F)c2)=NC12CCCCC2
inactive: [3] 0.999 | [4] 1.01 | [1] 1.01 | S. cerevisiae deletion strains, locus YDL134C, strain PPH21, stronger effect = lower value 1.03 | [5] 0.987 | [6] 1.01 | [7] 0.986 | [8] 0.999 | [2] 0.955 | [9] 0.99 | [10] 1.01 | [11] 0.995 | [12] 0.958 | [13] 0.987 | [14] 1.03 | [15] 0.971 | [16] 1.02 | [17] 0.999 | [18] 0.982 | [19] 0.937 | [20] 0.973 | [21] 0.985 | [22] 1.01 | [23] 1.01 | [24] 0.995 | [25] 1.01 | [26] 0.904 | S. cerevisiae strains, strain wild type, stronger effect = lower value 1

FC(F)(F)c1ccc(Cl)c(NC(=S)NN=C2CCCCCC2)c1
active: [6] 0.89 | S. cerevisiae deletion strains, locus YKL190W, strain CNB1, stronger effect = lower value 0.891 | [12] 0.783 | [14] 0.741 | [21] 0.813 | S. cerevisiae deletion strains, locus YOL006C, strain TOP1, stronger effect = lower value 0.61
inactive: [3] 0.989 | [4] 0.977 | S. cerevisiae deletion strains, locus YCL061C, strain MRC1, stronger effect = lower value 1.01 | [1] 1.07 | [5] 1.04 | [7] 0.996 | [8] 0.948 | [2] 0.924 | [9] 0.956 | [10] 1.03 | [11] 1.02 | [13] 0.99 | [15] 0.883 | [16] 0.912 | [17] 0.984 | [18] 0.996 | [20] 1.02 | [22] 0.989 | [23] 0.895 | [24] 0.949 | [25] 0.969 | [26] 1

COc1cc2c(cc1OC)[C@@H](c1ccccc1)CN(C)CC2
inactive: S. cerevisiae deletion strains, locus YAL040C, strain CLN3, stronger effect = lower value 1 | S. cerevisiae deletion strains, locus YCL061C, strain MRC1 (second series), stronger effect = lower value 1.01 | S. cerevisiae deletion strains, locus YDR363W, strain ESC2, stronger effect = lower value 1.01 | S. cerevisiae deletion strains, locus YER002W, strain NOP16, stronger effect = lower value 1 | [7] 1.01 | [11] 1.01 | [18] 1.01 | [19] 1.01 | S. cerevisiae deletion strains, locus YNL128W, strain TEP1, stronger effect = lower value 1.01 | [20] 1.04 | S. cerevisiae deletion strains, locus YNL175C, strain NOP13, stronger effect = lower value 1 | S. cerevisiae deletion strains, locus YNL197C, strain WHI3, stronger effect = lower value 1 | S. cerevisiae deletion strains, locus YNL224C, strain SQS1, stronger effect = lower value 1 | [22] 1.01 | S. cerevisiae deletion strains, locus YOR083W, strain WHI5 (second series), stronger effect = lower value 1.02 | [24] 0.995 | [25] 1.01
